# Measurements published in PubChem BioAssay (NCATS).
# Results filed as inconclusive are left out. Unmarked numbers belong to inactive results. The call rests on the fitted dose curve; in most records, active means well fitted cell-killing curve with a large enough effect; inconclusive means small, poorly fitted or top-dose-only effect, or effect the other way; inactive means flat fitted curve, though single readings scatter. *1 amine or outer side, *2 acyl side, *3 side chain or, on linkers, in order; H or OH if unused. Where a SMILES comes first, the peptide text is derived from it. Bridges are numbered along the chain shown (N, C = ends). [ ]: non-standard residue; d: D form. The star is where a group is joined. ξ: configuration not given here. X10 = NC1=NCCC(C(N[*:1])C(=O)[*:2])N1; ΔAla(3-NHCONH2) = NC(=O)NC=C(N)C(=O)O; ξβ3hOrn = NCCCC(N)CC(=O)*; Dap = NC[CH](N)C(=O)O
# Test system: Tov-21-G
# Assay: Primary qHTS to identify gynecologic anti-cancer compounds using libraries of approved drugs and bioactive compounds (AID 1345084); further: nearly all actives have a fitted effect of over 55% in size
# Conditions: Gynecologic cancer cell panel viability, ATPlite luminescence, 48 h; series mostly up to 57.5 µM; activity change, negative = cytotoxicity: at the top concentration
# How it was run: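 Five-point cytotoxicity, 48 h drug exposure at 37 C, 5% CO2, on cells seeded 16 h beforehand. ATP content read by ATPlite luminescence.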
# On the % scale 0 is the no-effect control and ±100 the full control effect.
row,Structure (SMILES),"activity change, negative = cytotoxicity"
1,CC(=O)Nc1ccc(S(=O)(=O)Nc2cc(C)on2)cc1,2.3%
2,CCCCN(CCN(CCCC)C(=O)N1CCOCC1)C(=O)N1CCOCC1,-2.99%
3,C[C@H]1C[C@H](O)c2ccsc2S1(=O)=O,5.8%
4,NC(=O)NS(=O)(=O)c1ccc(Cl)cc1,10.3%
5,Cn1c(=O)c2c(ncn2CC(=O)O)n(C)c1=O,9.81%
6,C[C@H]1NCc2cc(-c3ccc4c(=O)c(C(=O)O)cn(C5CC5)c4c3OC(F)F)ccc21,0.796% [at 25.3 µM]
7,Cc1nc(C2CCCCC2)c(-c2ccc(S(N)(=O)=O)c(F)c2)o1,-3.86%
8,O=c1[nH]c(=O)n([C@H]2O[C@H](CO)[C@@H](O)[C@@H]2O)cc1/C=C\Br,15.6%
9,COc1ccccc1OCC1CNC(=O)O1 (configuration not stated),2.91%
10,Nc1ccc([N+](=O)[O-])c(C(F)(F)F)c1,0.461%
11,N#CSCC(=O)O,2.17%
12,CCCCN(CCCC)C(C(N)=O)c1ccc(OC)cc1 (configuration not stated),7.58%
13,O=C(CCCl)NCCc1ccccc1,3.78%
14,O=[N+]([O-])c1ccc(-c2nc(-c3ccc(F)cc3)c(-c3ccncc3)[nH]2)cc1,-0.82%
15,CCC(C(=O)NC(=O)NC(C)=O)c1ccccc1 (configuration not stated),4.42%
16,CCCC(=O)OCOC(=O)C1=C(C)NC(C)=C(C(=O)OC)C1c1cccc(Cl)c1Cl (configuration not stated),1.44%
17,Cc1ccccc1C(=O)N1CC/C(=N\OS(=O)(=O)O)c2ccc(Cl)cc21,10.4%
18,CC(NC(CCc1ccccc1)C(=O)O)C(=O)N1C(=O)N(C)CC1C(=O)O (configuration not stated),-0.329%
19,C1=CC2C3C=CC(C3)C2C1 (configuration not stated),-1.48% [at 116 µM]

row,Structure (SMILES),"activity change, negative = cytotoxicity"
1,CC1CCCCN1CCCOC(=O)c1ccc(OC2CCCCC2)cc1 (configuration not stated),-6.96%
2,CC(C(=O)O)c1ccc(/C=C2\CCCCC2=O)cc1 (configuration not stated),-0.242%
3,O=C(CO)[C@@H](O)[C@H](O)[C@@H](O)CO,4.82%
4,CC(=O)N(CC(O)CO)c1c(I)c(C(=O)NCCO)c(I)c(C(=O)NCC(O)CO)c1I (configuration not stated),3.66%
5,O=C(O)[C@H](O)[C@@H](O)[C@H](O[C@@H]1O[C@H](CO)[C@H](O)[C@H](O)[C@H]1O)[C@H](O)CO,-3.15%
6,CCCCC(O)/C=C(C)/C=C/C=C/C(=O)N1CCCC1=O (configuration not stated),0.375%
7,Cc1ncc([N+](=O)[O-])n1C,-2.44%
8,CCCN(CCC)C(=O)C(CCC(=O)OCCCN1CCN(CCOC(=O)Cc2c(C)n(C(=O)c3ccc(Cl)cc3)c3ccc(OC)cc23)CC1)NC(=O)c1ccccc1 (configuration not stated),-0.0826%
9,COC(=O)c1c(Cl)c(Cl)c(C(=O)OC)c(Cl)c1Cl,-2.13% [at 116 µM]
10,NCCCC(N)CC(=O)NCC1NC(=O)C(CO)NC(=O)C(N)CNC(=O)C(C2CCN=C(N)N2)NC(=O)C(=CNC(N)=O)NC1=O (stereo not drawn) (H-[Dap]S[Dap](ξβ3hOrn)[ΔAla(3-NHCONH2)][X10]; lactam 1-C; configuration not given here),4.2% [at 0.462 µM]
11,CC(NN)c1ccccc1 (configuration not stated),3.24% [at 25.3 µM]
12,c1ccc2occc2c1,-3.84% [at 116 µM]
13,CCCCCOc1ccc(C2SC(=O)NC2=O)cc1OCC (configuration not stated),0.211%
14,CCCc1c2oc(C(=O)O)cc(=O)c2cc2c(=O)cc(C(=O)O)n(CC)c12,7.8%
15,COc1ccc2c(c1)CCCC2=O,-0.234%
16,Cc1ccc(O)cc1,-11.8%
17,CC(CCc1ccc2c(c1)OCO2)NN (configuration not stated),3.01%
18,Cc1cc(=O)oc2cc(O[C@@H]3SC[C@@H](O)[C@H](O)[C@H]3O)ccc12,3.19%
